Test results from PubChem BioAssay AID1508600 (Functional Genomics Laboratory (NCATS/FGL), 2020).
Hit rate of the full screen: of about 53,000 sequences, about 3,700 (7%) were called active.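 How the source made its calls: active means gene knockdowns whose robust z-score for IL-1 alpha signal is at least 2 or at most -2, so actives lie on both sides; inactive means the rest.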 The sample as a whole holds a higher share of actives than the screen did.

Assay: Components of the Cytosolic LPS Sensing Pathway: Gene Identification via Genome-wide siRNA Screen;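 further: robust z of the log signal after scaling to non-targeting control siRNA wells of the plate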
Settings: RAW264.7 macrophages, IL-1a HTRF, actives lie on both sides, screened at 100 nM (by protocol), cells primed 5 h with Pam3CSK4 first
Summary of the method: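 Mouse macrophage line RAW264.7 is transfected with siRNA (100 nM final), grown 48h, primed with TLR ligand Pam3CSK4 5 h and given intracellular LipidA 24 h. IL-1a in supernatant is read by HTRF and viability by luminescence.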

z-score, active:
GGGUACAAAGCAACAUUGGTT against Disp1 4.2
GGAUCUGUGAGAAUCAUAGTT against Rabgap1l -2.24
GGGAAUUUACUGCAGGAUATT against Itln1 2.72
GGAACAAUUGUUCCUGUGATT against Kcne1 -2.04
GGACAUCGAGCUUCAGAUCTT against Dnm1l 2.68
GCACCGAGUGGAAUAAUCATT against Lrp12 3.44
GGGAUUUUUGAAACUGAAGTT against Glod4 -2.78
GGUAGAUAACCUGAUUUAUTT against Slc7a6 2.22
GGCCAGGACCUAAAUACAATT against Tmem231 3.25
GGUUGUAACAAACAUACUCTT against Sstr4 2.99
GCCACGAUAAUUCAGGAGUTT against Aurkc 2.27
GCAUGGUAUCAGGUACAUATT against Med9 2.2
GGCGUGUAUCUAUACACACTT against Glp1r 3.1
GCAUUCAGGACCUGUGGCUTT against Olfr890 -2.33
GGCCUAUUGUAAAAACCCATT against Taf1b -2.56
GCAGGGUACUGGCUAAAUATT against Cd40 2.93
GGAUGUGGAGCAAGUGAAGTT against Stx1b -2.05
GGAGCGAGGAAUCAAUGUUTT against Prss8 2.86

z-score, inactive:
CCAAGUUGGCAUACUAUUCTT against Pank4 -0.126
GAAAAAAUGCCAGCUGUGGTT against Sec61b 0.379
CGGAUAUUUACGAACUUACTT against Pitpnb 1.24
GGUUGUAGGAGAGGAAGCCTT against Apobr -0.572
GGAUAGCUUGAUCAAUCUUTT against Cisd2 -0.13
GGUUGGCACAACUGUGUACTT against Cr2 -0.0754
GCUUAGAGCUUCAUAUAGCTT against Tlr12 -0.367
GACCACCAGAAAGUUUCACTT against Lfng 0.339
GGACAAGAAUUGGAACAAATT against Zfp84 1.43
GCUCUCACCAUCAGAGAAATT against Trpc4 -0.12
CCACGCUACAUGCAAUGGCTT against Itpka 0.0149
GGACAUGCUCUAUAAGAAGTT against Pabpc5 -0.642
GGCAGUUUGACAACUUUAATT against Fibp -0.653
CCUCGAAACUCAUUUCCAGTT against Prkch -0.603
GCCGACAACACAAAAUUAUTT against Vps26b 0.4
CCUUAAUAAAUCUAGUGGCTT against Stmn3 -0.567
GAUCAUCGGCAUUUUGAACTT against Il4 -0.527
GGAGGAUUAUUACAGAAGGTT against Lhx9 1.57
GGCAUCCACCCUAAGGUCATT against Keap1 1.03
GCAGUUGCGUUCUAUUGAATT against Ccdc86 0.179
GGAACUCUGUAGACAGAAUTT against Lpin1 0.705
GCUAUUGGAGAUAUAAUGGTT against Ace 1.58
GCUGGUGCUCUUCACCAUATT against Fbxw17 -0.419
GGAGAAGAGUUAUUGGAUATT against Dnajb4 0.901
CGUAGAUCUGGAUUGCUUUTT against Poli 1.74
CCUGGCUGUAAUCACCAUCTT against Olfr1160 0.953
GGGCAGAAAACAACUGGAATT against Pappa -1.1
CCAUAUGUCCUGUUUAAGATT against Grik2 0.304
GGUACGAAGUCAAAGUGAATT against Dnmt3l 0.0494
GCGAACAGUUGAAUAGAUUTT against Slc25a46 -0.108
GGAAUACAUCGAGUAUCUCTT against Xab2 -1.43
GCUCUGUUUUUAACCAUCCTT against Ccnt2 0.227
CCAAGUUAGUCUGCGUAUUTT against Zfp979 -0.52
GGAAAGACCACAUUAUUAATT against Orc4 0.0347
GGAACAUAUGCAGAAUUUATT against Adgrb3 0.509
GGAGAAAUUCUUCAAUGAGTT against Syt2 -0.19
GGGAAGAAGAGAUUCUGAUTT against Cep250 -1.53
GGUUGUUUCCAGUAUUCUGTT against Apc2 1.18
GGGCAAUGGAAGAAUUCCUTT against BC030500 -1.69
GGGAUCCUUAUUUCAUACUTT against Olfr868 1.16
GCUUGUUCGGGAAUCUUAUTT against Olfr292 0.116
GGAGAGAAAGAACUGGAAATT against Fam78a 0.357
GGAACAUUGACCAGAUAGUTT against Ankrd44 -1.44
GGAACUUGGGCAUUCCAGATT against Adck2 -0.676
GGACUGAACCGUUUUAAAGTT against Fmo3 -0.317
GGUCUCUCGGACUUUUUCCTT against Adipor1 -0.765
CCUGAGAUUUCCUAACAUCTT against Prr11 -0.281
GGAUGUCACUCUUGCAUUGTT against Olfr948 0.75
GGUAGUAGUAAGCCAUAAATT against Exoc8 0.736
GGCUUUCUCCCAGCAAUAGTT against Scrt1 -1.97
CGUAGAGCUCAGAGAAUUCTT against Dhx58 0.614
GGGUACCUGUGGUUUUUGUTT against Hdhd5 -0.481
GGAGUUUCUACGUGUAUGCTT against Tpra1 -0.161
GCUAAAAACAACUAGGAAATT against Wdr60 0.391
GGGACAAAGAAAAUCUACUTT against Ehf 0.637
GGCAGAAUAUGAGUUUGAUTT against Camk1d -0.161
CGGUAGAGUGCUUACGCAATT against Camk2g 0.869
GGCCAAGGAUCCAUCUGUATT against Magee1 0.11
GGCCAGUGUAUUUGACCUGTT against Slc22a18 -1.24
GGCUGAGAAGCAGACUUCCTT against Dclk3 1.23
CCUGAAUGACCUAGGGCCUTT against Adam8 0.286
GGGAAAGAAUGGUGUGGAATT against Dlx4 -1.97
GGUGUUCUUGAAGUUUAUATT against Zfp157 0.579
CAAGAAGGUCAUGUUAUUGTT against Olfr106-ps 0.495
GGCUUCCUUUUUGAAGCUATT against Slc35b4 0.258
GCUUAAUCAACUGGUACUATT against Olfr19 -1.7
GGAAGAGUUGGAGAAAAUUTT against Tex46 2
GGACUGAACCCAAAUGCCUTT against Chtf8 -1.45
GGCAUGACUUCCACAUGAATT against Pdcd1 0.672
GCUUUUUGAGUCUGAUUUATT against Dmgdh 0.413
GCUACGUAAACGGAAGGCUTT against Abraxas1 0.272
GUCUGCAUCACCUUCACCATT against Lhb -0.301
CCUGGUAACCUGCUAAAAGTT against Gm5124 1.24
CCCAACAAUGCUGCACAUGTT against H1f8 0.157
GGCUCUUGAAAAAAACCCATT against Utp11 0.441
GGAUACCACUUUAGAACCATT against Fgfr2 0.484
GGUACCACCAUGCUAUGGUTT against Krtap19-9b 0.646
GGCUCUGGCCAUAUUUUGGTT against Olfr549 -1.44
GGAGUUUUCAGCAACAAAUTT against Fgf5 -0.829
GGGCAAGAUGGUCAGUAGATT against Tpt1 0.627
GAAGAAGGAAAAAAACCCATT against Sec61b -1.19
GGAUUCCAGAUUAAAUGAUTT against Rfc1 1.09
GGAGAAGGAUCUGAACGAGTT against Nog -1.24
GCUUGUGUUUUAGAGCCGCTT against Mat1a 0.653
GCUAACAAAUGUCAGCAUGTT against Popdc3 0.319
GCAAACUGUCCUAUCUUGGTT against Cacna1d 0.84
CCCGACCUCAACAUUUGUATT against Bmp2k -0.265
GCGGCUUUGUAUACAAGUUTT against Vwc2l 1.11
GGGAGUUGGUGGAAUGCUUTT against Ech1 -0.221
